# Measured values reported in the supplement of paper PMC8007513.
# Where a name gives a salt, the structure may show the parent alone. ± gives the standard error. In all, about 1,300 compounds went through this assay and about 130 (10%) showed an effect of 50% or more. The full list was thinned out, with strong results kept by preference.
# System: Trichoderma virens ATCC 9645
# Assay: growth yield (OD600) with compound + IPBC relative to untreated control; higher = less growth inhibition
# Conditions: compound concentration: 100 uM, IPBC concentration: 200 ng/ml
# Summary of the method: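 For each 96-well plate, 100 μl aliquots were prepared with Trichoderma virens ATCC 9645 spores suspended at 15,000 spores ml^−1 in potato dextrose broth. The spores had been harvested from potato dextrose agar plates after 7 days. Library compounds were present at 100 μM final, some wells also receiving a biocide at 200 ng ml^−1, and plates were grown at 30 °C with OD600 read on a BioTek EL800 at 40 h and 72 h. Reported growth, relative to the control lacking both agents, is the mean of duplicate screens.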
Structure (SMILES),growth yield (40 h),growth yield (72 h)
COc1cc2ncnc(Nc3ccc(F)c(Cl)c3)c2cc1OCCCN1CCOCC1 [Gefitinib] + CCCCNC(=O)OCC#CI [3-iodo-2-propynyl butylcarbamate (IPBC)],16.4 ± 5.2%,10.5 ± 0.63%
CC(C)N1CCN(c2ccc(OCC3COC(Cn4cncn4)(c4ccc(Cl)cc4Cl)O3)cc2)CC1 (stereo unspecified) [Terconazole] + CCCCNC(=O)OCC#CI [3-iodo-2-propynyl butylcarbamate (IPBC)],69.9 ± 2.5%,87 ± 1.3%
C[C@]1(Cn2ccnn2)[C@H](C(=O)O)N2C(=O)C[C@H]2S1(=O)=O [Tazobactam] + CCCCNC(=O)OCC#CI [3-iodo-2-propynyl butylcarbamate (IPBC)],84.5 ± 0.95%,87.15 ± 0.32%
C=C1c2cccc(O)c2C(=O)C2=C(O)[C@]3(O)C(=O)C(C(N)=O)=C(O)[C@@H](N(C)C)[C@@H]3[C@@H](O)[C@H]12 [Methacycline hydrochloride] + CCCCNC(=O)OCC#CI [3-iodo-2-propynyl butylcarbamate (IPBC)],94.2 ± 1.8%,93.7 ± 0.94%
C[C@]12C[C@H](O)[C@H]3[C@@H](CCC4=CC(=O)CC[C@@]43C)[C@@H]1CC[C@@H]2C(=O)CO [Corticosterone] + CCCCNC(=O)OCC#CI [3-iodo-2-propynyl butylcarbamate (IPBC)],94.2 ± 7.8%,96.6 ± 5.6%
CCCCCCCCCCCCCCCC[N+](C)(C)CCN(Cc1ccc(OC)cc1)c1ncccn1 [Thonzonium bromide] + CCCCNC(=O)OCC#CI [3-iodo-2-propynyl butylcarbamate (IPBC)],3.34 ± 0.16%,2.62 ± 0.1%
Cc1cc(N)c2ccccc2[n+]1CCCCCCCCCC[n+]1c(C)cc(N)c2ccccc21 [Dequalinium dichloride] + CCCCNC(=O)OCC#CI [3-iodo-2-propynyl butylcarbamate (IPBC)],3.81%,2.94%
CN(C)CCN(Cc1ccc(Cl)cc1)c1ccccn1 [Chloropyramine hydrochloride] + CCCCNC(=O)OCC#CI [3-iodo-2-propynyl butylcarbamate (IPBC)],76.1 ± 1.1%,92.3 ± 2.3%
CC(C)(C)NC[C@@H](O)COc1cccc2c1CCCC2=O [(+) -Levobunolol hydrochloride] + CCCCNC(=O)OCC#CI [3-iodo-2-propynyl butylcarbamate (IPBC)],97.8 ± 16%,99.1 ± 12%
CCCCOc1ccc(OCCCN2CCOCC2)cc1 [Pramoxine hydrochloride] + CCCCNC(=O)OCC#CI [3-iodo-2-propynyl butylcarbamate (IPBC)],80.1 ± 2.2%,94 ± 3.1%
CC[C@@H]([C@H](C)O)n1ncn(-c2ccc(N3CCN(c4ccc(OC[C@@H]5CO[C@@](Cn6cncn6)(c6ccc(F)cc6F)C5)cc4)CC3)cc2)c1=O [Posaconazole] + CCCCNC(=O)OCC#CI [3-iodo-2-propynyl butylcarbamate (IPBC)],3.97 ± 1.4%,3.78 ± 1.7%
CCN(CC)CCNc1ccc(CO)c2sc3ccccc3c(=O)c12 [Hycanthone] + CCCCNC(=O)OCC#CI [3-iodo-2-propynyl butylcarbamate (IPBC)],124 ± 2.7%,120 ± 0.63%
CC(=O)N1CCN(c2ccc(OCC3COC(Cn4ccnc4)(c4ccc(Cl)cc4Cl)O3)cc2)CC1 (stereo unspecified) [Ketoconazole] + CCCCNC(=O)OCC#CI [3-iodo-2-propynyl butylcarbamate (IPBC)],3.34 ± 0.48%,2.52 ± 0.42%
Cc1[nH]cnc1CN1CCc2c(c3ccccc3n2C)C1=O [Alosetron hydrochloride] + CCCCNC(=O)OCC#CI [3-iodo-2-propynyl butylcarbamate (IPBC)],85.5 ± 1.3%,87.89 ± 0.21%
COc1ccc(CN(CCN(C)C)c2ccccn2)cc1 [Pyrilamine maleate] + CCCCNC(=O)OCC#CI [3-iodo-2-propynyl butylcarbamate (IPBC)],82.8 ± 4.6%,92.4 ± 4.9%
C[C@]12C/C(=C/O)C(=O)C[C@@H]1CC[C@@H]1[C@@H]2CC[C@@]2(C)[C@H]1CC[C@]2(C)O [Oxymetholone] + CCCCNC(=O)OCC#CI [3-iodo-2-propynyl butylcarbamate (IPBC)],112 ± 14%,105 ± 9.2%
COc1cc(NC(C)CCCN)c2ncccc2c1 (stereo unspecified) [Primaquine diphosphate] + CCCCNC(=O)OCC#CI [3-iodo-2-propynyl butylcarbamate (IPBC)],73.7 ± 11%,117.7 ± 1.1%
N[C@@H](Cc1cc(I)c(Oc2ccc(O)c(I)c2)c(I)c1)C(=O)O [Liothyronine] + CCCCNC(=O)OCC#CI [3-iodo-2-propynyl butylcarbamate (IPBC)],93.1 ± 10%,98.1 ± 6.4%
C[N+]1([O-])[C@@H]2C[C@@H](OC(=O)[C@H](CO)c3ccccc3)C[C@H]1[C@@H]1O[C@@H]12 (stereo partly specified) [Scopolamin-N-oxide hydrobromide] + CCCCNC(=O)OCC#CI [3-iodo-2-propynyl butylcarbamate (IPBC)],103 ± 2.2%,102 ± 1.1%

Structure (SMILES),growth yield (40 h),growth yield (72 h)
"O=C(O)Cc1cc(I)c(Oc2ccc(O)c(I)c2)c(I)c1 [Tiratricol, 3,3',5-triiodothyroacetic acid] + CCCCNC(=O)OCC#CI [3-iodo-2-propynyl butylcarbamate (IPBC)]",44 ± 1.8%,73.41 ± 0.63%
CCCC(C)(COC(N)=O)COC(=O)NC(C)C (stereo unspecified) [Carisoprodol] + CCCCNC(=O)OCC#CI [3-iodo-2-propynyl butylcarbamate (IPBC)],84.8 ± 5.1%,92.7 ± 5.5%
Oc1ncnc2[nH]ncc12 [Allopurinol] + CCCCNC(=O)OCC#CI [3-iodo-2-propynyl butylcarbamate (IPBC)],93.4 ± 4.8%,94.28 ± 0.32%
CN(CCCCCCCCCCN(C)C(=O)Oc1cccc([N+](C)(C)C)c1)C(=O)Oc1cccc([N+](C)(C)C)c1 [Demecarium bromide] + CCCCNC(=O)OCC#CI [3-iodo-2-propynyl butylcarbamate (IPBC)],3.97 ± 0.16%,2.73%
NC(=O)N1c2ccccc2CC(=O)c2ccccc21 [Oxcarbazepine] + CCCCNC(=O)OCC#CI [3-iodo-2-propynyl butylcarbamate (IPBC)],83.4 ± 2.4%,92.9 ± 1.9%
COC(c1ccccc1)(c1ccccc1)[C@H](Oc1nc(C)cc(C)n1)C(=O)O [Ambrisentan] + CCCCNC(=O)OCC#CI [3-iodo-2-propynyl butylcarbamate (IPBC)],89.3 ± 5.7%,93.9 ± 3.9%
CO[C@@]1(NC(=O)C2SC(=C(C(N)=O)C(=O)O)S2)C(=O)N2C(C(=O)O)=C(CSc3nnnn3C)CS[C@@H]21 (stereo partly specified) [Cefotetan] + CCCCNC(=O)OCC#CI [3-iodo-2-propynyl butylcarbamate (IPBC)],94.8 ± 2.4%,96.5 ± 1.9%
NC(Cc1cc(I)c(Oc2cc(I)c(O)c(I)c2)c(I)c1)C(=O)O (stereo unspecified) [Thyroxine (L)] + CCCCNC(=O)OCC#CI [3-iodo-2-propynyl butylcarbamate (IPBC)],100 ± 11%,98.8 ± 9%
COc1ccc(OC)c(C(O)CNC(=O)CN)c1 (stereo unspecified) [Midodrine hydrochloride] + CCCCNC(=O)OCC#CI [3-iodo-2-propynyl butylcarbamate (IPBC)],96.1 ± 4.3%,104 ± 2.1%
CCC(C)n1ncn(-c2ccc(N3CCN(c4ccc(OCC5COC(Cn6cncn6)(c6ccc(Cl)cc6Cl)O5)cc4)CC3)cc2)c1=O (stereo unspecified) [Itraconazole] + CCCCNC(=O)OCC#CI [3-iodo-2-propynyl butylcarbamate (IPBC)],14.3 ± 1.9%,11.3 ± 1.7%
C[C@]12C=CC(=O)C=C1CC[C@@H]1[C@@H]2[C@@H](O)C[C@@]2(C)[C@H]1CC[C@]2(O)C(=O)CO [Prednisolone] + CCCCNC(=O)OCC#CI [3-iodo-2-propynyl butylcarbamate (IPBC)],82.8 ± 2.1%,92.5 ± 0.42%
COc1ncnc(NS(=O)(=O)c2ccc(N)cc2)c1OC [Sulfadoxine] + CCCCNC(=O)OCC#CI [3-iodo-2-propynyl butylcarbamate (IPBC)],72.6 ± 2.4%,84.7 ± 2.7%
CC(C)c1cccc(C(C)C)c1O [Propofol] + CCCCNC(=O)OCC#CI [3-iodo-2-propynyl butylcarbamate (IPBC)],101 ± 2.9%,98.4 ± 1.3%
NS(=O)(=O)c1cc2c(cc1C(F)(F)F)NCNS2(=O)=O [Hydroflumethiazide] + CCCCNC(=O)OCC#CI [3-iodo-2-propynyl butylcarbamate (IPBC)],89.1 ± 1.1%,92.4 ± 0.73%
CCCN1CCCC[C@H]1C(=O)Nc1c(C)cccc1C [Ropivacaine hydrochloride] + CCCCNC(=O)OCC#CI [3-iodo-2-propynyl butylcarbamate (IPBC)],88.5 ± 1.4%,91.98 ± 0.1%
CN(C)C(=O)Oc1cccc([N+](C)(C)C)c1 [Neostigmine bromide] + CCCCNC(=O)OCC#CI [3-iodo-2-propynyl butylcarbamate (IPBC)],83.4 ± 1.1%,92.19 ± 0.52%
CCN(C)C(=O)Oc1cccc([C@H](C)N(C)C)c1 [Rivastigmine] + CCCCNC(=O)OCC#CI [3-iodo-2-propynyl butylcarbamate (IPBC)],97.1 ± 4%,95.1 ± 3.7%
C#Cc1cccc(Nc2ncnc3cc(OCCOC)c(OCCOC)cc23)c1 [Erlotinib] + CCCCNC(=O)OCC#CI [3-iodo-2-propynyl butylcarbamate (IPBC)],98.2 ± 11%,99.3 ± 3%
CC(CCc1ccccc1)NCC(O)c1ccc(O)c(C(N)=O)c1 (stereo unspecified) [Labetalol hydrochloride] + CCCCNC(=O)OCC#CI [3-iodo-2-propynyl butylcarbamate (IPBC)],73.38 ± 0.32%,87.15 ± 0.1%
